Rab9 promoter act = Rab9 promoter activation. Huh7 Rab9 promoter-luciferase reporter, luminescence, 24 h. Potency, µM (top dose mostly 9.22 µM), usual class: activators. 2.8% of 320,000 active; further: nearly all actives have a fitted effect of over 60% in size
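Huh7 cells stably carrying Rab9 promoter–luciferase reporter, plated 1500 cells/well, compound added after 2 h and incubated 24 h at 37 °C; luciferase luminescence then read after 10 min with detection reagent.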
SMN2 splice enh = enhancers of SMN2 splice variant expression; HEK293 SMN2-luciferase splicing reporter, luminescence, 30-36 h; Potency, µM (highest dose often 46.1 µM), actives largely listed as activators; 2.8% of 210,000 active; AID 1458; further: nearly all actives have a fitted effect of over 55% in size
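HEK293 cells carry an SMN2 minigene-luciferase reporter in which exon 7 inclusion puts luciferase in frame. Cells were seeded at 2000 cells/well, attached for 10-12 hours, then exposed to compounds for 30-36 hours at 37C before ONE-Glo luminescence.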
FLuc modulator = counter-screen for miR-21 project: firefly luciferase inhibitors or activators; 6.9% of 360,000 active; Potency, µM (top dose mostly 57.5 µM), hits mostly inhibitors; purified FLuc, Km substrates, luminescence inhibition; P08659; AID 588342; further: nearly all actives have a fitted effect of over 55% in size
Target sequence (P08659 whole entry, looked up): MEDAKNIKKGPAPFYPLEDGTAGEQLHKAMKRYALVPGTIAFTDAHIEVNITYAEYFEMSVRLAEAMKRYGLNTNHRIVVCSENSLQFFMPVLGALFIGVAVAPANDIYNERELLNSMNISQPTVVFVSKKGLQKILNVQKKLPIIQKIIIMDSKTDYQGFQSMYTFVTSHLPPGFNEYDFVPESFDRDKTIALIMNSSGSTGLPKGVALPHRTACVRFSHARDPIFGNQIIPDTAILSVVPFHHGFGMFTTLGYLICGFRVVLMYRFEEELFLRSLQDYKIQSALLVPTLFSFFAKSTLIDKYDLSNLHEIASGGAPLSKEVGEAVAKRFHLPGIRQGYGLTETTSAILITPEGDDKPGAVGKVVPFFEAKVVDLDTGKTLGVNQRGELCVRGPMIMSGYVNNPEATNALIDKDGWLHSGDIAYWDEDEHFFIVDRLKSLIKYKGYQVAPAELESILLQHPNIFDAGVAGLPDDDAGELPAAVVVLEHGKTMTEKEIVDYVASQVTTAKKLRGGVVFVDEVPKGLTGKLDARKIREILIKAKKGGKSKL
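Biochemical qHTS of compounds, final roughly 60 µM downward over six points, against 10 nM purified firefly luciferase using Km concentrations of substrates (10 uM D-luciferin, 10 uM ATP) in Tris acetate pH 7.5 buffer; luminescence output.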
Luc counter = counter-screen: inhibitors of Kinase-Glo firefly luciferase; Kinase-Glo luciferase, ATP luminescence, 8 min; Potency, µM (top dose mostly 38.3 µM), hits mostly inhibitors; 0.28% of 200,000 active; AID 1379; further: nearly all actives have a fitted effect of over 60% in size
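Substrate mix (final 50 mM imidazole pH 7.2, 50 mM KCl, 7 mM MgCl2, 10 uM ATP, 0.01% Tween 20, 0.05% BSA) plus pin-tool compound, then Kinase-Glo detection mix; 8 min ambient, luminescence read.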
ELG1 genotoxic = inducers of genotoxicity in HEK293T ELG1-luciferase cells | AID 504466 | HEK293T ELG1-luciferase reporter, luminescence, 16 h | Potency, µM (top dose mostly 46 µM), usual class: activators | 1.3% of 330,000 active; further: nearly all actives have a fitted effect of over 60% in size
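Cells (2,000/well) expressing the ELG1-luciferase fusion are dosed by pin tool and kept 16 hr at 37 °C, 5% CO2. Signal comes from ONE-Glo luciferase reagent after 30 min at room temperature.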
NPC1 prom act = activates the NPC1 promoter; Potency, µM (top dose mostly 9.22 µM), usual class: activators; 2.4% of 320,000 active; Huh7 NPC1 promoter luciferase reporter, 24 h; further: nearly all actives have a fitted effect of over 60% in size
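Stable NPC1-promoter luciferase Huh7 line; cpd (DMSO) 24 h, 37 °C, 5% CO2; Amplite luciferase reagent 10 min RT; luminescence readout. qHTS format.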
Of the large screens only hits and unclear results are named; the others gave an inactive call. Hits are enriched below; roughly 7.4% of the tested compounds scored in any of these assays. The call rests on the fitted dose curve; in most records, active means well fitted curve in the direction sought with a large enough effect; inconclusive means small, poorly fitted or top-dose-only effect, or another doubt; inactive means no such curve, though single readings can be large; an effect the other way counts as inactive or inconclusive.

Cc1sc2c(c1C)c(=O)n(-c1ccc(Cl)cc1)c(=O)n2Cc1c(F)cccc1Cl	none (no result: Rab9 promoter act, Luc counter, ELG1 genotoxic, NPC1 prom act)
C(=N/n1c2ccccc2c2ccccc21)/c1ccco1	SMN2 splice enh inconclusive
CCC(Cc1ccccc1)NC(=O)c1ccc2nc(N3CCC(C)CC3)sc2c1 (stereo not given)	FLuc modulator 12µM (no result: Rab9 promoter act, Luc counter, ELG1 genotoxic, NPC1 prom act)
Cc1ccc2nc(-c3ccc(NC(=O)COC(=O)c4ccc(=O)[nH]c4)cc3)sc2c1	Rab9 promoter act 0.56µM, SMN2 splice enh 1.6µM, FLuc modulator 3.4µM, ELG1 genotoxic 2.3µM, NPC1 prom act 0.35µM
O=C1N/C(=C/c2ccsc2)C(=O)N1c1ccccc1	Rab9 promoter act 2.82µM, FLuc modulator inconclusive, ELG1 genotoxic inconclusive, NPC1 prom act inconclusive
Cc1onc(-c2ccccc2)c1C(=O)Nc1nc2c(s1)CCCC2	none
COc1ccccc1N1CCN(/N=C/c2ccc([N+](=O)[O-])cc2)CC1	Rab9 promoter act 4µM, FLuc modulator 15µM, NPC1 prom act inconclusive (no result: SMN2 splice enh, Luc counter)
COc1cc2c3cc1Oc1cc(ccc1O)C[C@@H]1c4c(cc(OC)c(O)c4Oc4ccc(cc4)C[C@H]3[N+](C)(C)CC2)CC[N+]1(C)C	none (no result: Rab9 promoter act, FLuc modulator, ELG1 genotoxic, NPC1 prom act)
CN1/C(=C\C(=O)c2cccs2)C(C)(C)c2ccccc21	FLuc modulator inconclusive
CCOC(=O)C1=C(c2ccccc2)NC(=O)NC1c1cc(Cl)c(O)c(OC)c1 (stereo not given)	none
CCOC(=O)C1CSC(Cc2ccc(OCc3ccc([N+](=O)[O-])cc3)cc2)N1 (stereo not given)	SMN2 splice enh 13µM (no result: Rab9 promoter act, FLuc modulator, ELG1 genotoxic, NPC1 prom act)
O=C(CSc1nc2c([nH]c3ccccc32)c(=O)n1-c1ccc(Cl)cc1)N1CCOCC1	none (no result: Rab9 promoter act, SMN2 splice enh, Luc counter, ELG1 genotoxic, NPC1 prom act)
CCOC(=O)Cn1nc(/C=C/c2ccc(C)cc2)ccc1=O	FLuc modulator inconclusive
CCN(CC)c1sc(S(=O)(=O)c2ccccc2)nc1S(=O)(=O)c1ccc(C)cc1	none (no result: Rab9 promoter act, Luc counter, ELG1 genotoxic, NPC1 prom act)
O=C(CCC1CCCCC1)Nc1ccccc1O	Rab9 promoter act inconclusive, SMN2 splice enh inconclusive, FLuc modulator 21µM, ELG1 genotoxic 10µM, NPC1 prom act inconclusive
COc1ccc(/C=C/C2=CC(C)(C)NC(=S)N2)cc1OC	none
Cc1csc(NC(=O)c2ccc[nH]c2=O)n1	Rab9 promoter act 3.5µM, FLuc modulator 17µM, ELG1 genotoxic 16µM, NPC1 prom act 4µM (no result: SMN2 splice enh, Luc counter)
Cc1ccc(-c2nc3ccccc3o2)cc1NC(=S)NC(=O)c1cccs1	FLuc modulator inconclusive (no result: SMN2 splice enh, Luc counter)
COc1cc(C(=O)Nc2cccc(-c3nc4ncccc4o3)c2C)cc(OC)c1OC	none
CCOc1ncccc1C(=O)N1CCN(c2cc(Cl)ccc2C)CC1	none
Cc1ccc2oc(-c3ccc(C)c(NC(=O)C(C)(C)Oc4ccc(Cl)cc4)c3)nc2c1	SMN2 splice enh inconclusive, FLuc modulator 3.8µM (no result: Rab9 promoter act, Luc counter, ELG1 genotoxic, NPC1 prom act)
CCc1ccc(OCC(=O)Nc2cc3oc4ccccc4c3cc2OC)c(Br)c1	none (no result: Rab9 promoter act, Luc counter, ELG1 genotoxic, NPC1 prom act)
Cc1nc(C)c(-c2csc(Nc3ccc(S(N)(=O)=O)cc3)n2)s1	none (no result: SMN2 splice enh, Luc counter)
O=C(COc1ccccc1Cl)N(Cc1ccco1)Cc1ccco1	none (no result: Rab9 promoter act, Luc counter, ELG1 genotoxic, NPC1 prom act)
COc1ccc(C(=O)NCc2nnc(SCC(=O)Nc3ccccc3OC)n2C)cc1	FLuc modulator 15µM
COc1cc(C(=S)N2CCCC2)ccc1OCc1ccc(C)cc1	Rab9 promoter act inconclusive, FLuc modulator inconclusive, ELG1 genotoxic 21µM, NPC1 prom act inconclusive (no result: SMN2 splice enh, Luc counter)
c1ccc(-c2cc(-c3ccccc3)on2)cc1	Rab9 promoter act 1.4µM, FLuc modulator 0.76µM, ELG1 genotoxic 5.8µM, NPC1 prom act 1.4µM (no result: SMN2 splice enh, Luc counter)
N#Cc1nc(Nc2cccc(Cl)c2)c2ncn(C3CCCC3)c2n1	FLuc modulator 1.35µM, ELG1 genotoxic inconclusive, NPC1 prom act 3.55µM (no result: SMN2 splice enh, Luc counter)
COC(=O)c1cc(/C=C/c2ccccc2)on1	FLuc modulator inconclusive
NC(=S)N/N=C/c1c[nH]c2ccc(OCc3ccccc3)cc12	FLuc modulator 21µM (no result: SMN2 splice enh, Luc counter)
O=C(N/N=C/c1ccc2c(c1)OCCO2)c1ccncc1	FLuc modulator 9.53µM (no result: SMN2 splice enh, Luc counter)
COc1cc(/C=N/NC(=S)Nc2cccc(S(=O)(=O)N(C)C)c2)cc(OC)c1O	FLuc modulator 15.1µM

Source: PubChem BioAssay
